Screening results from PubChem BioAssay.
aSyn rescue – rescues yeast growth from alpha-synuclein toxicity. Potency, µM (titrated, usually from 46.1 µM), for the others: at the top dose growth rescue (activation), most hits filed as activators. Yeast expressing alpha-synuclein, growth rescue, BacTiter-Glo, 24 h. 0.14% of 370,000 active. AID 652106; note: potency is the fitted concentration of half-maximal effect; % of control where 0% means no effect; nearly all actives have a fitted effect of over 65% in size
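Screening used galactose-induced yeast with toxic alpha-synuclein levels, exposed to compound for 24 hr at 30 deg C. Cell growth, read with BacTiter-Glo luminescence, gave the measured signal.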
Mito fusion act – inhibitors of mitochondrial division or activators of mitochondrial fusion; S. cerevisiae fusion-defective mutant growth rescue, CellTiterGlo 48 h; Potency, µM (titrated, usually from 46.1 µM), for inactives: at the top dose growth rescue (activation), actives largely listed as activators; AID 485298; 0.23% of 320,000 active; note: potency is the fitted concentration of half-maximal effect; % of control where 0% means no effect; nearly all actives have a fitted effect of over 45% in size
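Compounds are tested for their ability to restore growth of mitochondrial fusion-defective yeast strains at non-permissive 37C in YPEG medium over 48 hours. Viability is quantified by luciferase luminescence.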
CCT modulator – cytosolic chaperonin activity modulation | purified chaperonin ATPase assay, HTRF ADP detection, 30 min | activity change, % (concentration not given with the values), hits read low | 0.3% of 360,000 active | AID 651819; in the data active = activity change below about -30%; note: % is set by controls: 0 for no effect and ±100 for the full control effect
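Enzyme 40 or 20 nM (batch-dependent) in Tris pH 7.4/KCl/MgCl2/DTT; cpd 76 uM single point; ATP 10 uM; 30 min 37 °C; Transcreener ADP HTRF detection, 30 min RT; ratio 665/615.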
Akt phos inh – blocks phosphorylation of Akt; Neuro2A IGF-stimulated pAkt S473 HTRF, 20 min; hits give low values; activity change, % for hits at 50 µM; 0.32% of 360,000 active; in the data active = activity change below about -80%; inconclusive = mostly about -51% to -80%; note: % is set by controls: 0 for no effect and ±100 for the full control effect
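Neuro2A cells in DMEM with 0.5% FBS, overnight at 37 deg C, given compound at single 50 µM final, then IGF (6 nM final) for 20 min at 37 deg C. Lysed; phospho-Akt Ser473 by HTRF after 24 h, 665/615 ratio.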
Apoferritin bind – candidate novel general anesthetic via apoferritin binding | P02791 | apoferritin/1-aminoanthracene competitive binding, fluorescence | Potency, µM (series often up to 77.5 µM), for the others: at the top dose activity change, negative = displacement, hits mostly inhibitors | 0.074% of 350,000 active | AID 485281; note: potency is the fitted concentration of half-maximal effect; % is set by controls: 0 for no effect and ±100 for the full control effect; nearly all actives have a fitted effect of over 20% in size
Target sequence (P02791 2-175 limits assumed): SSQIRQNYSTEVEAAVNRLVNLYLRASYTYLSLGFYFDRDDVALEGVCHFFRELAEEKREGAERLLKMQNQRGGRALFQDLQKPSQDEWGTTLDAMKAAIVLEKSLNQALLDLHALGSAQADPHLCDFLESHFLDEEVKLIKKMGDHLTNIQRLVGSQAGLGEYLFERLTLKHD
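Read-out: endpoint 1-AMA fluorescence, excitation 380 nm and emission 535 nm, after compounds sit 10 min at room temperature with 10 uM horse-spleen apoferritin in 50% saturated 1-AMA/PBS. Values come from four-parameter Hill fits.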
TDP43 rescue – inhibitors of TDP-43 toxicity in yeast. TDP-43 expressing yeast growth rescue, BacTiter-Glo, 24 h. Potency, µM (top dose mostly 46.1 µM), without a hit: at the highest dose growth rescue (activation), actives largely listed as activators. 1.8% of 410,000 active; note: potency is the fitted concentration of half-maximal effect; % of control where 0% means no effect; nearly all actives have a fitted effect of over 50% in size
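Growth rescue of TDP-43-toxic yeast measured as ATP luminescence (BacTiter-Glo). Cells grown to mid-log in raffinose, induced in galactose at OD600=0.02, exposed to compound 24 hr at 30 deg C.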
Starred values were filed as active, the others as inactive; i = inactive; ? = inconclusive; . = no result given; [ ] = another dose, or the depositor's remark. Most compounds without a hit are left out; they make up all but 2.5% or so of the library. Unless noted, calls come from the whole dose curve; as a rule, active = well fitted curve in the direction sought with a large enough effect; inconclusive = small, poorly fitted or top-dose-only effect, or another doubt; inactive = no such curve, though single readings can be large; an effect the other way counts as inactive or inconclusive.

SMILES	aSyn rescue	Mito fusion act	CCT modulator	Akt phos inh	Apoferritin bind	TDP43 rescue
O=C(NC(=S)N1CCN(c2ccc(C(F)(F)F)cc2[N+](=O)[O-])CC1)c1cccs1	-3%	19%	2	i	-12%	20µM*
CN(C)c1ccc(/C=C2\C=Cc3ccccc32)cc1N	2%	.	.	.	.	.
O=C(CN1N=C(c2ccc(Cl)cc2)CCC1=O)NCCc1ccccc1	.	.	.	.	?	15%
Cc1ccc(N2C(=O)[C@@H]3CSC(c4ccc(Cl)cc4)N3C2=O)cc1 (some centres undefined)	.	.	.	.	-2%	25µM*
Cc1ccc(C(=O)CSc2nnc(-c3ccco3)n2Cc2ccccc2)cc1	7%	2%	-1	-109%*	?	13%
O=S(=O)(Nc1ccccn1)c1ccc(Cl)cc1	0%	1%	1	i	-10%	8%
CCCc1nc(SCC(=O)Nc2nc3c(s2)CCCC3)c2ccccc2n1	-9%	1%	1	i	-18%	1%
O=C(c1cccs1)N1CCCc2cc(NS(=O)(=O)c3ccc(Br)cc3)ccc21	.	.	.	.	6%	0%[9.22 µM]
O/N=C/c1ccc(OCc2ccccc2F)c(Cl)c1	0%	?	-2	i	?	?
Cc1ccc(C)c(NC(=O)c2cnn(-c3cccc(F)c3)c2C2CCN(C(=O)OC(C)(C)C)CC2)c1	.	.	.	.	-12%	35µM*
COc1ccccc1Nc1ncc2c(n1)CCN(CC(C)C)C2	.	.	.	.	11%	20%
O=C(NNc1cccc(Cl)c1)c1cccnc1Cl	12%	22µM*	0	i	-6%	21%
Cc1ccc(C(Sc2ccccc2)C(Cn2cncn2)C(=O)c2ccccc2)cc1 (centres undefined)	14%	7%	-2	-104%*	?	16%
COc1ccc2cc(C(=O)N/N=C/c3sc4ccccc4c3O)ccc2c1	10µM*	5%	-1	i	-12%	-11%
Oc1ccc2ccccc2c1SSc1c(O)ccc2ccccc12	-66%	6%	.	.	.	.
O=S(=O)(Nc1ccc(F)cc1F)c1ccc(-n2cccn2)cc1	.	.	.	.	-2%	16%
CC1(C)CC(=O)c2cc(C(=O)Nc3cccc4ccccc34)c(=O)[nH]c2C1	1%	.	.	.	.	.
CCCCC(=O)N1CCc2cc(OC)c(OC)cc2C1COc1ccc(C(=O)OCC)cc1 (centres undefined)	23%	.	.	.	-14%	22µM*
CC(C)NC(=O)C1(N2C(=O)c3ccccc3C2=O)CCCC1	-7%	.	2	i	.	11µM*
CCCCCCCCCCCCCC(=O)Nc1ccc(/C=C/c2ccnc3ccccc23)cc1	2%	.	.	.	.	.
CCOC(=O)c1ccc(NC(=O)C2CCCN(c3cnccn3)C2)cc1 (centres undefined)	?	?	-1	i	-3%	20µM*
C=C(C)CC(c1ccccc1)N(C(C)=O)c1ccco1 (centres undefined)	-1%	0%	-4	i	-9%	1%
COc1cc(-c2nc3cnccn3c2Nc2ccc(C(C)C)cc2)ccc1O	1%	-4%	-1	i	-14%	0%
c1ccc(CNc2ncnc3sccc23)cc1	-23%	?	-3	.	-10%	?
Cc1ccccc1OCC(=O)N/N=C/c1ccc([N+](=O)[O-])o1	5%	10%	3	i	-12%	11%
SMILES	aSyn rescue	Mito fusion act	CCT modulator	Akt phos inh	Apoferritin bind	TDP43 rescue
c1ccc(C(Cc2nc(-c3ccncc3)no2)c2ccccc2)cc1	1%	1%	1	i	-14%	35µM*
CC1(C(=O)Nc2cccc(C#N)c2)CCN1C(=O)c1ccccc1CCc1ccccc1 (centres undefined)	-7%	.	0	i	.	?
Cc1ccccc1OCC(=O)N(Cc1ccc(N(C)C)cc1)CC1CCCO1 (centres undefined)	.	.	.	.	5%	9%
COc1cccc(NC(=O)COC(=O)/C=C/c2c(C)nn(-c3ccccc3)c2C)c1	-17%	22%	1	i	.	20µM*
COc1ccccc1S(=O)(=O)N1CCN(c2nc(-c3cccs3)nc3ccccc23)CC1	0%	.	.	.	.	.
COc1ccc(C2CC(O)(c3ccccc3)Oc3c(C)ccc(C(C)C)c32)cc1 (centres undefined)	.	.	.	.	0%	.
Cc1ccc(N(CC(=O)Nc2cc(C)ccc2C)S(=O)(=O)c2c(C)noc2C)cc1	.	.	.	.	-11%	31%
COc1ccc(NC(=O)C2Cc3c(-c4ccccc4Oc4ccccc4)ccnc3O2)cc1OC (centres undefined)	6%	.	0	i	.	11µM*
O=C(CSc1cccc(C(F)(F)F)c1)NCc1ccccc1	4%	10%	0	i	4%	11µM*
Cc1ccc(C(=O)n2nc(-c3ccccc3)nc2NCc2ccco2)cc1	5%	2%	-60*	i	-22%	-3%
COc1ccc(C(=O)Nc2ccc(Cl)c(Cl)c2)c(OC)n1	-2%	0%	1	-129%*	-2%	2%
CC(/C=C/c1ccccc1)=N\NC(N)=S	0%	-4%	-7	i	?	13µM*
CS(=O)(=O)c1ccc(C(=O)OCC(=O)NCC2CCCO2)cc1[N+](=O)[O-] (centres undefined)	-2%	.	.	.	.	.
COc1ccc(C(=O)COc2ccccc2N2C(=O)C3C4C=CC(C4)C3C2=O)cc1 (centres undefined)	-7%	1%	2	-139%*	-23%	-14%
COc1ccc(C(=O)O)c(OC)n1	6%	-2%	-1	i	-2%	19%
COCc1cccc(-c2csc(C(O)c3ccc(F)c(OC)c3)n2)c1 (centres undefined)	10%	.	0	i	.	?
O=C(Nc1ccccc1)OCC1COC(c2ccccc2)(c2ccccc2)O1 (centres undefined)	11%	.	-2	i	.	20µM*
CC(C)(C)c1ccc(OCCNCc2ccccc2)cc1	-13%	-26%	-4	i	?	0%
COc1ccc(/C=C2\SC(N3CCCCC3)=NC2=O)cc1	2%	24%	-1	i	6%	25%
CC1CCc2nc(NC(=O)c3ccco3)sc2C1 (centres undefined)	-16%	-1%	1	i	-21%	0%
N#Cc1c(-c2ccc(Cl)cc2)nc2n(c1=O)CCCS2	2%	4%	0	i	-24%	11µM*
CC1CCN(C2CCN(S(=O)(=O)c3ccc(C(F)(F)F)cc3)CC2)CC1	-3%	11µM*	0	i	6%	-12%
CC(=O)c1cccc(NC(=O)c2cnn(-c3ccccc3)c2C)c1	1%	-27%	2	i	-11%	14µM*
